Experiment [1] addresses T1, Serine/threonine-protein kinase Nek9 (Homo sapiens) (UniProt Q8TD19).
T1 sequence (whole entry): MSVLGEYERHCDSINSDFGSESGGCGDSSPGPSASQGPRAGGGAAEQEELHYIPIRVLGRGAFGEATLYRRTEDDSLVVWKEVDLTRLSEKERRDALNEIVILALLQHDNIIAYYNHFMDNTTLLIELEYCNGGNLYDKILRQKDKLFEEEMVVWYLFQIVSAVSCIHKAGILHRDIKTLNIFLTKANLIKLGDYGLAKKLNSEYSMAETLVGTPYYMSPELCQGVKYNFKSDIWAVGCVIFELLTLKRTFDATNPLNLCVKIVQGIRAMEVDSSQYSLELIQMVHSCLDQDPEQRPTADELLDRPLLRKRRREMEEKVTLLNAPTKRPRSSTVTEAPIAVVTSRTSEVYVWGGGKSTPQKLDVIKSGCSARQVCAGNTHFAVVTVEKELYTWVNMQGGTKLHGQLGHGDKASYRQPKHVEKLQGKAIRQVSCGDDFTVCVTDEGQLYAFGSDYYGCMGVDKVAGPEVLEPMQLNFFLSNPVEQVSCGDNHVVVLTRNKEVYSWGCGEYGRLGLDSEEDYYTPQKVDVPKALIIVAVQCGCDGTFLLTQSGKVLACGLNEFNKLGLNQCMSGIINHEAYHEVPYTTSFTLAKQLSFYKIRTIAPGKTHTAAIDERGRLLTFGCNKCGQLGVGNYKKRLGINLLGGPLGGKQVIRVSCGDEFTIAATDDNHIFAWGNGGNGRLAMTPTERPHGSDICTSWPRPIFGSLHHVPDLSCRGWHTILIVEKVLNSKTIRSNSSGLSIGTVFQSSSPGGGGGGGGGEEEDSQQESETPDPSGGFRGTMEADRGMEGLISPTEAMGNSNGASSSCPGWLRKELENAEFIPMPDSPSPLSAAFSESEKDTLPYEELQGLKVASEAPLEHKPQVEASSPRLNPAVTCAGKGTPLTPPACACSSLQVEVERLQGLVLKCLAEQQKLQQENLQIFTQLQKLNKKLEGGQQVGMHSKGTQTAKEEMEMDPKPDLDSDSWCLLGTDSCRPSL
Conditions: at 1 µM.

The target in experiment [2] is Serine/threonine-protein kinase PLK1 (Homo sapiens) (UniProt P53350). Conditions: at 0.1 µM.
For experiment [3] the target is unchanged. Conditions: at 1 µM.
In experiment [4] the target is T2, Dual specificity protein kinase TTK (Homo sapiens) (UniProt P33981).
T2 sequence (whole entry): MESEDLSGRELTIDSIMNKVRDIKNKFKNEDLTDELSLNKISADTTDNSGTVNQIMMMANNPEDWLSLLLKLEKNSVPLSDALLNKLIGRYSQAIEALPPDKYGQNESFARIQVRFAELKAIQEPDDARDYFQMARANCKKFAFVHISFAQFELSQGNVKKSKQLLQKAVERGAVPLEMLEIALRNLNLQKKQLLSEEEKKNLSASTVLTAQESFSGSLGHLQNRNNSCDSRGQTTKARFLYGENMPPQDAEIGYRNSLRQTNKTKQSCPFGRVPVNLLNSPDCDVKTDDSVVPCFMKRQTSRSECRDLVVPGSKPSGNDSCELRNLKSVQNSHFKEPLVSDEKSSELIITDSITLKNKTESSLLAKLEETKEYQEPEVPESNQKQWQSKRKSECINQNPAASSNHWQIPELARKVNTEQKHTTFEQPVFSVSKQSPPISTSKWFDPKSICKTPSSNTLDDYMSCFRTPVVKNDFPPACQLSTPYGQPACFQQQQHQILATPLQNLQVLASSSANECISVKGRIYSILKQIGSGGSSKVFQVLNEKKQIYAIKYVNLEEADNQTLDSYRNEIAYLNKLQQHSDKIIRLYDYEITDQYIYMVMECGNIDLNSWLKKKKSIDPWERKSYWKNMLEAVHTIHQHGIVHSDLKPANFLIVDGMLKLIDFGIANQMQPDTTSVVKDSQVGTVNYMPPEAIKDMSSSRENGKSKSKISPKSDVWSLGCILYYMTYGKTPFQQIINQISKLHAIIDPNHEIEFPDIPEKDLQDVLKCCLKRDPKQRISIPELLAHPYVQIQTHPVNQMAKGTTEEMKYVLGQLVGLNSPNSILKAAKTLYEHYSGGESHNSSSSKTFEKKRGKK
Conditions: at 0.1 µM.

In experiment [5] the test system is T3, Receptor-type tyrosine-protein kinase FLT3 (Homo sapiens), P36888 [D835Y].
T3 sequence (whole entry): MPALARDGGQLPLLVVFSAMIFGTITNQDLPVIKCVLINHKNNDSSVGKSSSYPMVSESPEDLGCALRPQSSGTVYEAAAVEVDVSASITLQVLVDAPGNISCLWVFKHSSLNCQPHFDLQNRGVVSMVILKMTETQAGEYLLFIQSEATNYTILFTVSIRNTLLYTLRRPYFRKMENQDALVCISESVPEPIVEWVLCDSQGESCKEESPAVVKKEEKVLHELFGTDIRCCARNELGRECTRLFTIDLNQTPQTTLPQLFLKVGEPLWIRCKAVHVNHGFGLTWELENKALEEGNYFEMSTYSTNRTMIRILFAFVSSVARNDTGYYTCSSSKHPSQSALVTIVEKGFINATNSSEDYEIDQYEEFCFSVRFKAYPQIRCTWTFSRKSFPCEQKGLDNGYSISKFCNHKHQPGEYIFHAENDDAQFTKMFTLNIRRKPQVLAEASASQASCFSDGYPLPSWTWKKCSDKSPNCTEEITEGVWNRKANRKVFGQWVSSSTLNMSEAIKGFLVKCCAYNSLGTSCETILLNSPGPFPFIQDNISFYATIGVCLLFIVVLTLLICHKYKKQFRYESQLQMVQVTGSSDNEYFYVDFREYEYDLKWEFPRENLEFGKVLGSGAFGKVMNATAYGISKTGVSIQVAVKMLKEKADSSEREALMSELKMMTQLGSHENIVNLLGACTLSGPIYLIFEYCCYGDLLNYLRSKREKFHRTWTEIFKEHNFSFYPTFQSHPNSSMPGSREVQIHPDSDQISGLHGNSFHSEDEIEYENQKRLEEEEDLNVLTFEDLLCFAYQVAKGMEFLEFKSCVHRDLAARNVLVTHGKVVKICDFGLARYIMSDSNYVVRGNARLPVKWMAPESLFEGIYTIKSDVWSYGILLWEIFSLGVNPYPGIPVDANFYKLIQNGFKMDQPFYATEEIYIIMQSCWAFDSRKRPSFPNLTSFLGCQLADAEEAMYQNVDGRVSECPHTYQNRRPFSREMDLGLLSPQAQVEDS
Conditions: at 1 µM.

The target in experiment [6] is Vascular endothelial growth factor receptor 3 (Homo sapiens) (UniProt P35916). Conditions: at 0.1 µM.
For experiment [7] the target is unchanged. Conditions: at 1 µM.
For experiment [8], the target named is Macrophage colony-stimulating factor 1 receptor (Homo sapiens) (UniProt P07333). Conditions: at 0.1 µM.
Experiment [9] has the same target. Conditions: at 1 µM.
Experiment [10] addresses Tyrosine-protein kinase Fyn (Homo sapiens) (UniProt P06241). Conditions: at 0.1 µM.
Experiment [11] has the same target. Conditions: at 1 µM.
The target in experiment [12] is Tyrosine-protein kinase HCK (Homo sapiens) (UniProt P08631). Conditions: at 0.1 µM.
Experiment [13] shares this target. Conditions: at 1 µM.
Experiment [14] concerns the target Insulin-like growth factor 1 receptor (Homo sapiens) (UniProt P08069). Conditions: at 0.1 µM.
Experiment [15] shares this target. Conditions: at 1 µM.
Experiment [16] has as its target Insulin receptor (Homo sapiens) (UniProt P06213). Conditions: at 0.1 µM.
Experiment [17] has the same target. Conditions: at 1 µM.
Experiment [18] addresses Insulin receptor-related protein (Homo sapiens) (UniProt P14616). Conditions: at 0.1 µM.
The target is the same in experiment [19]. Conditions: at 1 µM.
Experiment [20] addresses T4, Tyrosine-protein kinase ITK/TSK (Homo sapiens) (UniProt Q08881).
T4 sequence (whole entry): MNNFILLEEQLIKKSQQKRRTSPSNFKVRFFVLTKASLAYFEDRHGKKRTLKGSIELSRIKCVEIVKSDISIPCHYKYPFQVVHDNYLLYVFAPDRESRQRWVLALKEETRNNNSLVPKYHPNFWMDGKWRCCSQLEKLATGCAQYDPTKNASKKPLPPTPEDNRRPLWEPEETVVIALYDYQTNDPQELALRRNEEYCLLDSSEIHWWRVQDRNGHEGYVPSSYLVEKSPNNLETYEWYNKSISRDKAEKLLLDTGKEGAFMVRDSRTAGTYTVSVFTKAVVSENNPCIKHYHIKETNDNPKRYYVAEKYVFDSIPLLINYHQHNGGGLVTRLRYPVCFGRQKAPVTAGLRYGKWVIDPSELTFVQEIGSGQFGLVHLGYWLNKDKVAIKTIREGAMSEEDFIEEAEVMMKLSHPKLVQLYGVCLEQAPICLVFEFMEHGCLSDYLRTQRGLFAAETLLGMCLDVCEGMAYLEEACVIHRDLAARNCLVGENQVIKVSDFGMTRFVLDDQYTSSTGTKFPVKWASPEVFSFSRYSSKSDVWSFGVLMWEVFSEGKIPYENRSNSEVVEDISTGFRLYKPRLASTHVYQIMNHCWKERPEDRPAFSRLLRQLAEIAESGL
Conditions: at 0.1 µM.

The inhibition is the drop in the measured response relative to a control, in per cent.

SMILES strings stand for the structures. Values joined by “and” are separate entries in the source; they are usually repeats but may differ in a detail not shown here. Identical values can stand only once.

Sequence of Macrophage colony-stimulating factor 1 receptor (Homo sapiens) (P07333 whole entry): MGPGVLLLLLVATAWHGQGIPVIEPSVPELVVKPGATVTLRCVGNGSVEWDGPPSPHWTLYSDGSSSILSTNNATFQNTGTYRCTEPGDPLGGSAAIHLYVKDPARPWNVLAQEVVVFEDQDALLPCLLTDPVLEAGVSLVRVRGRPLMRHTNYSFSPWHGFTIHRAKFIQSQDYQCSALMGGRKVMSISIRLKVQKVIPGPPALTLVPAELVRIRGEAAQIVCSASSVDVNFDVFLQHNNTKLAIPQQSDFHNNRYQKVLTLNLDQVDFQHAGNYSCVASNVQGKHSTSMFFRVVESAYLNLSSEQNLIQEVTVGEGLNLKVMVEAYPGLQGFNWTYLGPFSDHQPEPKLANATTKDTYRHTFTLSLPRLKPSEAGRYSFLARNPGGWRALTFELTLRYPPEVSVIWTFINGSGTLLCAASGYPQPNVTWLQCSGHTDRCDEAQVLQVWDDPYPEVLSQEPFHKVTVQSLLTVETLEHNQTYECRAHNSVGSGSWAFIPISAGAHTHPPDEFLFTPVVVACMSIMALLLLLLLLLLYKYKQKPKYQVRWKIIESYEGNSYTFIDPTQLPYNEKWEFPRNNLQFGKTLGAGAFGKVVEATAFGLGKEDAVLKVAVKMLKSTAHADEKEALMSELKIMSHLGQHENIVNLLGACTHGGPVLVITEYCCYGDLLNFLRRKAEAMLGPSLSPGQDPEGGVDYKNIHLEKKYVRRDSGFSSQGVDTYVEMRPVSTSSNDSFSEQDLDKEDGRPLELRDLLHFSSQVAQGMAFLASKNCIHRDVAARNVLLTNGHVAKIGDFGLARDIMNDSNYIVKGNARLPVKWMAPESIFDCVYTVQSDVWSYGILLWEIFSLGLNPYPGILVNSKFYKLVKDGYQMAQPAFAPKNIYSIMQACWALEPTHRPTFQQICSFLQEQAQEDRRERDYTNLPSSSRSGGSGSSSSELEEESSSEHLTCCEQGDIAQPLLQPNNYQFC
Sequence of Insulin-like growth factor 1 receptor (Homo sapiens) (P08069 31-736 limits assumed): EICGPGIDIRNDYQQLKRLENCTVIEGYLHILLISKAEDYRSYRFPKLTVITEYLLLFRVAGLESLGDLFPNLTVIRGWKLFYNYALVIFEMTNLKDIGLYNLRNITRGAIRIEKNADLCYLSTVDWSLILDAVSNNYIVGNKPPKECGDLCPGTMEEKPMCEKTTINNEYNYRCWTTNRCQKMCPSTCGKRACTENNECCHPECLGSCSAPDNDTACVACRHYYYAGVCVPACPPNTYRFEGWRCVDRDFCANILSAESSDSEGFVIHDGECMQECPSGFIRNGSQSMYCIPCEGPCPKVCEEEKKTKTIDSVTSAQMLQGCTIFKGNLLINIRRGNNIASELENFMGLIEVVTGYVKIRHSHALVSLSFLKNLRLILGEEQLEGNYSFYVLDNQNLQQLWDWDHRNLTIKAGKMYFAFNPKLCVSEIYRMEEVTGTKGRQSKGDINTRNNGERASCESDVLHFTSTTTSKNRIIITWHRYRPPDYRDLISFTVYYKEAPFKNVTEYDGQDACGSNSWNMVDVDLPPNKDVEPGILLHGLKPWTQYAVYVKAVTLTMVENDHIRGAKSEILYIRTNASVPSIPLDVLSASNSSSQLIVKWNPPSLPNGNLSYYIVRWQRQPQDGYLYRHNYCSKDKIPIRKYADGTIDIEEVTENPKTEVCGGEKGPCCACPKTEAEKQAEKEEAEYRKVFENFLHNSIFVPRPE
Sequence of Insulin-like growth factor 1 receptor (Homo sapiens) (P08069 741-1367 limits assumed): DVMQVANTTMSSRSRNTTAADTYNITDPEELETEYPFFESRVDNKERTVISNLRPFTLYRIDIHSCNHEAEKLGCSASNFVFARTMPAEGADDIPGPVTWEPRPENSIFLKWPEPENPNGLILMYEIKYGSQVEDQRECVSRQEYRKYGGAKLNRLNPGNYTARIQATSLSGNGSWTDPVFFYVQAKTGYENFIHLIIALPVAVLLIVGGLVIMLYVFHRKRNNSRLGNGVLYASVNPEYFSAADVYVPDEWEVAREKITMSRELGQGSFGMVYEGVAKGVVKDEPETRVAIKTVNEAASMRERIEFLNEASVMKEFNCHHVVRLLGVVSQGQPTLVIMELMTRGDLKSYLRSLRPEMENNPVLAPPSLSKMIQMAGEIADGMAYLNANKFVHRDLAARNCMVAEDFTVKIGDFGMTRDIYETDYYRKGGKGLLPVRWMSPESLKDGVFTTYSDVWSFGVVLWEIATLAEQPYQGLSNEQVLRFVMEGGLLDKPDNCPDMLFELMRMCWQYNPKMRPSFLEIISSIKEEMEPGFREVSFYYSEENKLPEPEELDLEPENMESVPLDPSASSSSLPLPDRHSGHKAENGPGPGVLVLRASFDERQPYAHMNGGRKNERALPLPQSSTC
Sequence of Vascular endothelial growth factor receptor 3 (Homo sapiens) (P35916 whole entry): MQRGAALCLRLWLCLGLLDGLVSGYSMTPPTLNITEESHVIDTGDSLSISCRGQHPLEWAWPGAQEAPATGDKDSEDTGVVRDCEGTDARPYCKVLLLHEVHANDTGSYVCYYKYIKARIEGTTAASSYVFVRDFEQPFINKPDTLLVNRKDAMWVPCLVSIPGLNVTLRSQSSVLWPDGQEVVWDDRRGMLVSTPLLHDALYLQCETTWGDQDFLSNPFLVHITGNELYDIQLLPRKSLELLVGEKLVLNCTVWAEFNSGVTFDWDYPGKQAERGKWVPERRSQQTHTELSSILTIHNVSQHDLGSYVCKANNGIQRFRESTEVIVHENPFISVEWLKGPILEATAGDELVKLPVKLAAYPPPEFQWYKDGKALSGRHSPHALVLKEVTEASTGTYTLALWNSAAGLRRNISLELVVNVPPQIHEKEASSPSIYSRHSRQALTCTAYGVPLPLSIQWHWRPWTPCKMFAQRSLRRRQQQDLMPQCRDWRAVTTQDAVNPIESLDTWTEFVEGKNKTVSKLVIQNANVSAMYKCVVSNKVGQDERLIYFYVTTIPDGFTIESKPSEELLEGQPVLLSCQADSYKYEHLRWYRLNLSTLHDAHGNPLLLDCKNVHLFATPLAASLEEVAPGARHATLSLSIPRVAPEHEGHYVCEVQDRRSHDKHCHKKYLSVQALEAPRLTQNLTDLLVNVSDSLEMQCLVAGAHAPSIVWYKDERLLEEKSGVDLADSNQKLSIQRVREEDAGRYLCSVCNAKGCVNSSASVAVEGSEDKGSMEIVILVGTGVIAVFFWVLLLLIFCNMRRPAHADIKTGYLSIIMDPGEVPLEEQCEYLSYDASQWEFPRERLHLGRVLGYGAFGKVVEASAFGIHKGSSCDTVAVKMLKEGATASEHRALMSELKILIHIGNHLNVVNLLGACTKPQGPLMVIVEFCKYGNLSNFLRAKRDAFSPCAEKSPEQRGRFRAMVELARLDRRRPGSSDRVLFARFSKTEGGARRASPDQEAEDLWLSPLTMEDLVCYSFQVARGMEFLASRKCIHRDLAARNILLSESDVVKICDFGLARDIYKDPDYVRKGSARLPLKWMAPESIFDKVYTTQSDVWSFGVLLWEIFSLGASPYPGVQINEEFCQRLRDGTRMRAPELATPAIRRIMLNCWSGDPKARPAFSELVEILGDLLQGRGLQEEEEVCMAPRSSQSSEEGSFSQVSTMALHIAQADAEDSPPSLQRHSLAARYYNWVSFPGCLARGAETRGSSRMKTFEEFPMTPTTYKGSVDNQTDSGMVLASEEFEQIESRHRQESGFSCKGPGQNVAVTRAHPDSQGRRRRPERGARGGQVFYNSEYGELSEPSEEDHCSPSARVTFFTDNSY
Sequence of Serine/threonine-protein kinase PLK1 (Homo sapiens) (P53350 whole entry): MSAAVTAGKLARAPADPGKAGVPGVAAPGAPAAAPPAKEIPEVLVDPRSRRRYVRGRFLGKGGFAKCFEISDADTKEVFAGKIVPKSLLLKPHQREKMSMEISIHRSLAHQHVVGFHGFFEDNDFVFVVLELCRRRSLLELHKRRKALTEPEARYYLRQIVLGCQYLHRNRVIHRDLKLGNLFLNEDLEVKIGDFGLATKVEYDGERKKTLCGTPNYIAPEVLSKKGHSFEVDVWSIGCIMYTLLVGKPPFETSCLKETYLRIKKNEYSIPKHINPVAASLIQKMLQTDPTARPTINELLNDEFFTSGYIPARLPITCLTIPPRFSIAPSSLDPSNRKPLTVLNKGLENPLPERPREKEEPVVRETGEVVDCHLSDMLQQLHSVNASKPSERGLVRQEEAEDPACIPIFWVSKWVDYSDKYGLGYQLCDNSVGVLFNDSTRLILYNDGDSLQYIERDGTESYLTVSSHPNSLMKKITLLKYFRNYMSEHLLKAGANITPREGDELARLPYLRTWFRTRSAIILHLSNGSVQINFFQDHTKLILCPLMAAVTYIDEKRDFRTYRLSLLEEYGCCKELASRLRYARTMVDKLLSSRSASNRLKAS
Sequence of Tyrosine-protein kinase HCK (Homo sapiens) (P08631 2-526 limits assumed): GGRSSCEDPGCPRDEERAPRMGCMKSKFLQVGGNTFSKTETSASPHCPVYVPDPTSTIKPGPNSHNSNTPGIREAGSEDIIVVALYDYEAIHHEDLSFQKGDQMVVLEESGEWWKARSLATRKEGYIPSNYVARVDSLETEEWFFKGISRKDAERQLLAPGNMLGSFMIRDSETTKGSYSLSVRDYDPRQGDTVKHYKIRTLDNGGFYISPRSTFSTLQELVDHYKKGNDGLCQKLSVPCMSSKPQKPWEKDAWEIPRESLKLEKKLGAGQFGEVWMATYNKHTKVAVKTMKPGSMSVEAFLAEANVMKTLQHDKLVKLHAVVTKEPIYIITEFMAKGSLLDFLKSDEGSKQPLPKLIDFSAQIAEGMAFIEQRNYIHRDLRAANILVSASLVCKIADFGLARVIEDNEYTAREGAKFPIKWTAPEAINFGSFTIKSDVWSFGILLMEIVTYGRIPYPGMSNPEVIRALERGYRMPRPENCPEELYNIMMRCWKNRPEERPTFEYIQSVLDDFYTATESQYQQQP

On to `Nc1nonc1-c1nc2cnccc2n1C1CC1`, for which the inhibition in experiment [1] is 1.51% and 3.66%; in [2], 3.84% and 2.82%; in [3] it was 5.97% and 4.56%; in experiment [4], 5.61% and 5.02%; in experiment [5] it was 7.78% and 5.95%; in [6], 5.27% and -4.56%. Moreover, the inhibition was 21.9% and 17.5% in experiment [7]; 3.87% and 1.25% in experiment [8]; 10.1% and 8.4% in [9]; 1.35% and -1.92% in experiment [10]; 1.39% and -1.43% in experiment [11]; 5.06% and 2.65% in experiment [12]. Also, the inhibition is 10.4% and 4.62% in [13]; 2.14% and -5.78% in [14]; 3.37% and -3.55% in experiment [15]; -0.15% and 4.69% in experiment [16]; 2.19% and 6.69% in [17]; 2.59% and 0.39% in experiment [18]. In addition, the inhibition in experiment [19] was 3.14% and 0.7%; in [20], 1.56% and -2.28%.

Regarding `CN(C)CCNC(=O)Nc1ccc(N(C)c2ccnc(Nc3ccc(CS(C)(=O)=O)cc3)n2)cc1`, the inhibition in experiment [1] was determined as 4.76%; in experiment [2], 3.28%; in experiment [3], 3.61%; in experiment [4], 6.19%; in experiment [5], 5.12%; in [6], 2.39%. Also, the inhibition in experiment [7] was determined as 4.9%; in [8] it was 14.8%; in experiment [9], 67.3%; in experiment [10], 1.66%; in experiment [11], 3.44%; in experiment [12] it was 6.05%. Also, the inhibition in experiment [13] stood at 12.3%; in experiment [14], 5.44%; in experiment [15], 8.75%; in [16], 3.47%; in [17], 5.6%; in [18], 2.48%. In addition, the values for the inhibition in experiment [19] and in [20] were 3.81% and 1.62%, respectively.

As for `CCOc1ccc2c(-c3ccnc(Nc4cc(OC)cc(C(F)(F)F)c4)n3)cnn2n1`, the inhibition in [1] is 7.2%; in experiment [2], 0.53%; in experiment [3], 1.68%; in experiment [4] it was -0.36%; in [5], 17%; in experiment [6], 15.8%. The inhibition in [7] amounted to 22.8%; in [8], 2.34%; in experiment [9] it was 17.2%; in experiment [10] it was 3.33%; in [11], 13.1%; in experiment [12], 3.74%. The inhibition is 4.95% in experiment [13]; 8.6% in experiment [14]; 7.42% in experiment [15]; -0.85% in experiment [16]; 1.65% in [17]; -0.39% in experiment [18]. In addition, the inhibition in experiment [19] was 0.03%; in experiment [20], 0.24%.

For the molecule `COc1cc(Nc2ncc(-c3ccccc3)o2)cc(OC)c1`, the inhibition came to 7.35% in [1]; 4.62% in experiment [2]; 2.5% in [3]; 10% in experiment [4]; 36.7% in experiment [5]; 1.25% in [6]. In addition, the inhibition in [7] is 9.4%; in [8] it was 14.5%; in [9], 56.3%; in [10], 2.7%; in experiment [11] it was 26.5%; in experiment [12] it was 8.41%. The inhibition was 19.9% in [13]; -0.03% in [14]; 4.18% in [15]; 1.03% in [16]; 5.64% in experiment [17]; 2.92% in experiment [18]. Besides, the inhibition is 2.43% in experiment [19] and -0.12% in [20].

In the case of `COc1ccc(Nc2ncc(-c3ccccc3)o2)cc1OC`, the inhibition came to 9.31% in experiment [1]; 2.85% in experiment [2]; 1.53% in [3]; 2.17% in experiment [4]; 47.1% in [5]; 5.08% in experiment [6]. Moreover, the inhibition in experiment [7] turned out to be 25.5%; in [8] it was 21.9%; in [9] it was 77.2%; in experiment [10], 4.17%; in [11], 26.1%; in experiment [12], 5.41%. Also, the inhibition in experiment [13] is 30.2%; in experiment [14], 0.16%; in experiment [15], 2.03%; in experiment [16], 1.73%; in experiment [17], 1.42%; in experiment [18], -0.23%. Further, the inhibition in experiment [19] was -0.92%; in [20], 1.19%.

(Values after ChEMBL document CHEMBL1961873, “Compounds: GSK PKIS; Assays: Nanosyn kinase panel” (2012).)
